# From ChEMBL document CHEMBL4513216, “Probing the Open Global Health Chemical Diversity Library for Multistage-Active Starting Points for Next-Generation Antimalarials” (ACS Infect Dis, 2020)
# The whole screen tested about 65,000 compounds, of which about 2,100 (3.2%) showed an effect of 50% or more. The median lay at about -52%. The entries come from a sample that favours strong results as a whole.
# Tested on: Plasmodium falciparum
# Assay: Screen against P. falciparum Asexual Blood Stage (ABS), at 5uM
# Type: functional, Dd2
# Settings: tested at 5 uM
row,SMILES,INHIBITION [%]
1,CCN(Cc1ccncc1)c1cc(C2CCCNC2)nc(C)n1 (stereo not drawn),-121
2,c1cncc(OC2CCN(CCn3cc4ccccc4n3)CC2)c1,-47.4
3,CN(C)C(=O)CCNC(=O)Nc1sc2ccccc2c1Cl,-22.3
4,CS(=O)(=O)N1CC2(CCCN(CC3CC3)C2)Cc2ccccc21 (stereo not drawn),69.8
5,CCN(Cc1cc(Cl)ccc1OC)Cc1ncnn1CC,-33.4
6,CCCc1nc2c(c(C)c(C)n2Cc2ccccn2)c(N)c1CC,59.4
7,COc1cc(CNC(C)c2ccc(F)c(F)c2)cc2c1OCCO2 (stereo not drawn),-7.66
8,COCC(=O)N1CCC2(COCc3cnc(N4CCOCC4)nc32)C1 (stereo not drawn),-38
9,COc1ccc(-n2cccn2)c(CN2CCC3(CCCNC3)C2)c1 (stereo not drawn),68.3
10,Nc1cc2c(nn1)CCN(C(=O)CCC1CCCCC1)C2,-69.7
11,c1cnc(N2CC[C@@H]3O[C@@H](COCc4cccnc4)CC[C@@H]32)nc1,-60.3
12,COc1ccc2c(c1)C(NCCc1ccccn1)CCCO2 (stereo not drawn),57.6
13,N#Cc1cc(Cl)ccc1N1CCN(C(=O)C2CCC2)CC1,-75.4
14,Cc1nc(CN2CCN(C(=O)NC(C)c3cccnc3)CC2)cs1 (stereo not drawn),56.3
15,CN(C)C(=O)c1cn2cc(-c3cccc(Cl)c3)n(CC3CC3)c(=O)c2n1,-21.6
16,CN1CCCC1CNC(=O)CCCOc1ccc(I)cc1 (stereo not drawn),59.8
17,CC(C)c1ncc2c(n1)CN(CC(=O)Nc1ccncc1)CC2,-23.6
18,c1cc(CN2Cc3nccn3CC(Cn3cncn3)C2)ccn1 (stereo not drawn),-4.38
19,CCO[C@H]1CO[C@@]2(CCCN(Cc3scnc3C)C2)C1,-22.6
20,Cc1ncsc1CN1C[C@H](C(=O)NC2CCCC2)[C@@H]2CCO[C@@H]2C1,1.73
21,CCOCC1CN(C(=O)c2cnccn2)Cc2cnn(CC3CC3)c21 (stereo not drawn),-127
22,c1ccc(CC2(CNCc3ncc[nH]3)CCC2)cc1,45.2
23,CC(C)(CNc1cccc(Cl)c1)NC(=O)C1CCCN(CC(N)=O)C1 (stereo not drawn),-34.6

row,SMILES,INHIBITION [%]
1,CN(C)CCC1CCCCN1Cc1cnc(-c2ccccn2)nc1 (stereo not drawn),38.9
2,Cc1nnc(NC(=O)C(C)n2ncc(Br)c2C)s1 (stereo not drawn),-120
3,CN(C)C(C(=O)N1CC(Oc2ccccc2F)C1)c1ccc(F)cc1 (stereo not drawn),64
4,Cc1ccc(C(=O)N2CCC3(CCN3Cc3ccc(F)cc3)C2)cn1 (stereo not drawn),-74.2
5,O=C1NCC2(CCC(C(=O)N3CCC(O)CC3)CC2)Oc2ccccc21 (stereo not drawn),-99.2
6,CN(C)S(=O)(=O)N1CC[C@]2(O)CCN(CCc3cccc(F)c3)C[C@@H]2C1,53.4
7,COc1cc2c(cc1CN1CCCCC1CN1CCOCC1)CCC2 (stereo not drawn),65.9
8,Cc1noc(CNC(=O)CN(C)c2nc3c(C)ccc(C)c3s2)n1,-71.5
9,O=C(c1cnc(C2CC2)nc1)N1CCCC(c2nccs2)C1 (stereo not drawn),-138
10,CCCn1cc(NC(=O)c2cccnc2O)ccc1=O,-8.23
11,COc1ccccc1-c1ccc(C(=O)N2C[C@@H]3CC[C@H]2CN(C)C3)cc1,-93.3
12,CNC(=O)C1Cn2ccnc2C2(CCN(Cc3nccs3)CC2)O1 (stereo not drawn),-118
13,COc1ccc(CN2C[C@H]3CC[C@](O)(c4ccc(C)cn4)[C@H]3C2)c(F)c1,17.3
14,COc1c(CNC2CCc3ccccc32)c(C)nn1C (stereo not drawn),33.9
15,CC1=N[C@@]2(CC[C@@H]3CN(Cc4ccccc4F)C[C@@H]32)C(=O)N1CC1CC1,67.6
16,CCc1ccc(C2CC(=O)Nc3cc(OC)c(NS(C)(=O)=O)cc32)o1 (stereo not drawn),-121
17,CCn1c(CN2CCN(CCOC)CC2)nc2c(F)cccc21,68.6
18,NC(=O)N1CCC2(CC1)CN(c1ccsc1)C(=O)CO2,-60.1
19,CSCCN1CCC(NC(=O)c2cccc(C3CCCNC3)c2)CC1 (stereo not drawn),-131
20,CSc1ccc(C(C(=O)O)N2CCC(CO)CC2)cc1 (stereo not drawn),-79.3
21,COc1c(CNC2CCCOc3ccc(F)cc32)c(C)nn1C (stereo not drawn),29
22,Cc1ccc(NC2CCN(C(=O)c3ccc(C)o3)CC2)nn1,53.6
23,O=C(c1ccco1)N1CCO[C@@H]2CN(CC3CC3)CC[C@@H]2C1,-65.2

row,SMILES,INHIBITION [%]
1,COc1ccc(-c2cnc(N(C)C)nc2C2CNCCO2)cc1 (stereo not drawn),28.8
2,NCC(c1ccc(Cl)cc1)N1CCc2sccc2C1 (stereo not drawn),66.5
3,COCCOCC1(CNC(=O)c2ccc(OC)cc2)C[C@@H](O)[C@@H](O)C1 (stereo partly drawn),-102
4,Cc1ccc(CNCc2ccc(N3CCC(CO)CC3)nc2)c(C)c1,-47.4
5,Cn1cc(N2CCC3(CCCN(Cc4ccc(F)cc4)C3)C2=O)cn1 (stereo not drawn),-69.1
6,O=C(O)c1ccnc(SCC(F)(F)F)c1,-13.4
7,Cc1ccc(-n2ncc3c2CCCC3N)cc1C (stereo not drawn),7.06
8,COc1ccccc1N1CCC(NCc2c(C)noc2C)C1 (stereo not drawn),28.4
9,CC(C)c1nc(C2CCCN2CCS(=O)(=O)c2ccccc2)no1 (stereo not drawn),-158
10,O=C(CO[C@@H]1CC[C@H]2[C@H]1OCCN2Cc1ccccn1)N1CCCC1,-59.6
11,c1ccc(-n2nnnc2CNCC2CCCN2c2cccnn2)cc1 (stereo not drawn),-59.9
12,Cc1nc(C2CCCNC2)cc(N(C)CCc2cn[nH]c2)n1 (stereo not drawn),-151
13,Cc1ccc(C)c(S(=O)(=O)NC(=O)c2ccc(C)[nH]c2=O)c1,-134
14,CN(C)CCn1ccnc1C1CCN(c2cc(N)nc(N)n2)CC1,-90.3
15,COc1ccccc1CNC(Cc1cccs1)c1nc(C)cs1 (stereo not drawn),-11.1
16,CC(C)(C)n1cc(CNc2ccc(CNS(C)(=O)=O)cc2)cn1,-25.8
17,CCc1csc(CNc2cc(C)nc(-c3cccnc3)n2)n1,4.15
18,c1cnnc(N2CCCC2CNCc2cccs2)c1 (stereo not drawn),55.7
19,COc1cc(-c2cccc3c2OC(CN)C3)ccc1O (stereo not drawn),38
20,CCCc1cc(C(=O)NC(COC)c2ccnn2C)no1 (stereo not drawn),4.52
21,CCC(C(=O)Nc1ccc(-c2nc(C)n[nH]2)cc1)N1CCCC1=O (stereo not drawn),-34.4
22,Cc1oc(-c2cccc(F)c2F)nc1CN(C)CCO,-82.7
